Laboratory results published in the supplement of paper PMC4166925.
± gives the standard deviation of the averaged measurements. Over roughly 33,000 sequences, “E-score (dimensionless, -0.5 to 0.5)” has its median near -0.049; the highest 2% begin near 0.37. For the sample, the highest values were picked, then their nearest neighbours and some sequences at random.

The sequences below were run on T1, PmTbr T-box DNA-binding domain (GST fusion) (assay: PBM E-score of 8-mer (E-score (dimensionless, -0.5 to 0.5)); Tbr is Tbrain of the sea star Patiria miniata (Pm) or the sea urchin Strongylocentrotus purpuratus (Sp); higher = stronger binding preference). Conditions: the construct has about 5 more residues each side.
T1 sequence: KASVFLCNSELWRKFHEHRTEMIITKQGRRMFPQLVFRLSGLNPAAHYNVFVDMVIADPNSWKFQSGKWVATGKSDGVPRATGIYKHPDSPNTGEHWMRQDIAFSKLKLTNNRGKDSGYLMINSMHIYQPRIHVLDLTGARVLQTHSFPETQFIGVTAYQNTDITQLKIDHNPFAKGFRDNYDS
Procedure: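 Universal protein-binding microarray (Agilent AMADID 016060, 60-bp probes with a 35-bp variable region) incubated with 200 nM GST-fused Patiria miniata Tbr T-box DNA-binding domain (residues 272-466) in PBS pH 7.5. Scored for every ungapped 8-mer (given with its reverse complement) by the Universal PBM Analysis Suite as E-score (modified Wilcoxon-Mann-Whitney enrichment, range -0.5 to 0.5; >0.45 counts as bound) and Z-score of median probe intensity. Two replicate arrays (datasets 1 and 2).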
For GTGTCAAA, the “PBM E-score of 8-mer” value was 0.448 ± 0.0094.
With CGTCACAA the “PBM E-score of 8-mer” value was 0.175 ± 0.033.
With AGCGTGAC the “PBM E-score of 8-mer” value was 0.3524 ± 0.0023.
In the case of CCCTGGGA, the “PBM E-score of 8-mer” value is reported as -0.131 ± 0.0026.
In the case of CCAGTGTC, the “PBM E-score of 8-mer” value is reported as 0.0539 ± 0.05.
With ACACCGGT the “PBM E-score of 8-mer” value was 0.22015 ± 2.8e-05.
In the case of TACACCCA, the “PBM E-score of 8-mer” value is reported as 0.129 ± 0.046.
With ACCCAGTA the “PBM E-score of 8-mer” value was -0.234 ± 0.012.
For AGCGTTGA, the “PBM E-score of 8-mer” value was 0.102 ± 0.055.
With GGCATTAA the “PBM E-score of 8-mer” value was -0.146 ± 0.0047.
For CATTGGGG, the “PBM E-score of 8-mer” value was -0.0156 ± 0.035.
For ACCAAAAA, the “PBM E-score of 8-mer” value was -0.124 ± 0.021.
With ACACATAA the “PBM E-score of 8-mer” value was 0.251 ± 0.0089.
CTTGTCAA was tested, and the “PBM E-score of 8-mer” value was 0.305 ± 0.034.
With GTGAGAAA the “PBM E-score of 8-mer” value was 0.458 ± 0.012.
For GTAAGCTA, the “PBM E-score of 8-mer” value was -0.266 ± 0.012.
With GGTGCTAC the “PBM E-score of 8-mer” value was 0.434 ± 0.0055.
GGTGACCA was tested, and the “PBM E-score of 8-mer” value was 0.0575 ± 0.069.
AGAAGGGA was tested, and the “PBM E-score of 8-mer” value was -0.301 ± 0.082.
With AAATTCAC the “PBM E-score of 8-mer” value was 0.263 ± 0.021.
With AACCTGCG the “PBM E-score of 8-mer” value was 0.0979 ± 0.006.
For TGCGTGAA, the “PBM E-score of 8-mer” value was 0.3679 ± 0.0033.
AGGTCACA was tested, and the “PBM E-score of 8-mer” value was 0.27 ± 0.017.
For AAGGTGGG, the “PBM E-score of 8-mer” value was 0.221 ± 0.026.
With AACCTATC the “PBM E-score of 8-mer” value was -0.165 ± 0.17.
With ATTTCGCC the “PBM E-score of 8-mer” value was -0.0762 ± 0.14.
With CCCAGATA the “PBM E-score of 8-mer” value was -0.233 ± 0.14.
GTCAACAA was tested, and the “PBM E-score of 8-mer” value was 0.293 ± 0.013.
With AAACTCTC the “PBM E-score of 8-mer” value was -0.00208 ± 0.031.
TCTCACCA was tested, and the “PBM E-score of 8-mer” value was 0.372 ± 0.011.
TGGTGCAA was tested, and the “PBM E-score of 8-mer” value was 0.192 ± 0.012.
With GCGCAGAA the “PBM E-score of 8-mer” value was -0.0316 ± 0.067.
For AGCACCGA, the “PBM E-score of 8-mer” value was -0.00405 ± 0.11.
In the case of CCGTCACA, the “PBM E-score of 8-mer” value is reported as 0.325 ± 0.024.
In the case of ACACACAA, the “PBM E-score of 8-mer” value is reported as 0.0649 ± 0.066.
With AGTGCGGA the “PBM E-score of 8-mer” value was 0.265 ± 0.0086.
With CTTTTACA the “PBM E-score of 8-mer” value was 0.169 ± 0.025.
With AACTTCCG the “PBM E-score of 8-mer” value was -0.141 ± 0.013.
In the case of CCAACAAC, the “PBM E-score of 8-mer” value is reported as 0.0262 ± 0.0053.
For CTGTGATA, the “PBM E-score of 8-mer” value was 0.2528 ± 0.0022.
For ACAGTGTA, the “PBM E-score of 8-mer” value was 0.0105 ± 0.032.
In the case of CACTTGTC, the “PBM E-score of 8-mer” value is reported as 0.402 ± 0.0079.
In the case of ACACCTCA, the “PBM E-score of 8-mer” value is reported as 0.47047 ± 0.00026.
GCGCGAAA was tested, and the “PBM E-score of 8-mer” value was 0.4397 ± 0.0003.
CCCACGCC was tested, and the “PBM E-score of 8-mer” value was 0.08239 ± 0.00072.
With CGTGCGCA the “PBM E-score of 8-mer” value was 0.0827 ± 0.019.
For CGAAAAAA, the “PBM E-score of 8-mer” value was 0.00041 ± 0.062.
In the case of ATTCGCGC, the “PBM E-score of 8-mer” value is reported as 0.39 ± 0.021.
With GCTGACAC the “PBM E-score of 8-mer” value was 0.398 ± 0.013.
CTTGCTCA was tested, and the “PBM E-score of 8-mer” value was 0.0359 ± 0.0032.
In the case of AAGTGGTA, the “PBM E-score of 8-mer” value is reported as 0.165 ± 0.013.
With CGCGAGAA the “PBM E-score of 8-mer” value was 0.32 ± 0.0046.
With CACTTGCG the “PBM E-score of 8-mer” value was 0.376 ± 0.019.
With CACTTCGG the “PBM E-score of 8-mer” value was 0.363 ± 0.015.
With CACCTGGC the “PBM E-score of 8-mer” value was 0.427 ± 0.007.
For CTAGCACC, the “PBM E-score of 8-mer” value was 0.449 ± 0.006.
In the case of ACGCACCA, the “PBM E-score of 8-mer” value is reported as 0.0123 ± 0.072.
ATCCACAG was tested, and the “PBM E-score of 8-mer” value was -0.0977 ± 0.018.
With AAGGTGTC the “PBM E-score of 8-mer” value was 0.4879 ± 0.0035.
In the case of CCACCTAG, the “PBM E-score of 8-mer” value is reported as 0.264 ± 0.0049.
For AACCTAAC, the “PBM E-score of 8-mer” value was 0.0221 ± 0.052.
With GGAGGTCA the “PBM E-score of 8-mer” value was 0.0158 ± 0.0067.
For CTTAAGGC, the “PBM E-score of 8-mer” value was -0.0813 ± 0.065.
For TAGGGTCA, the “PBM E-score of 8-mer” value was -0.0997 ± 0.066.
With AACAAGCT the “PBM E-score of 8-mer” value was -0.168 ± 0.035.
CACTTCCG was tested, and the “PBM E-score of 8-mer” value was 0.37 ± 0.013.
With CACGCAAC the “PBM E-score of 8-mer” value was 0.024 ± 0.02.
With CGTGACCA the “PBM E-score of 8-mer” value was 0.259 ± 0.018.
In the case of AAACCTAA, the “PBM E-score of 8-mer” value is reported as -0.0751 ± 0.036.
GGTGATAA was tested, and the “PBM E-score of 8-mer” value was 0.413 ± 0.018.
For CAGTGTGG, the “PBM E-score of 8-mer” value was 0.249 ± 0.013.
With GCGACACC the “PBM E-score of 8-mer” value was 0.462 ± 0.011.
For CATCAAAG, the “PBM E-score of 8-mer” value was -0.0524 ± 0.035.
With CAAGGTAA the “PBM E-score of 8-mer” value was 0.00125 ± 0.13.
In the case of ACGAATTG, the “PBM E-score of 8-mer” value is reported as 0.0628 ± 0.039.
For GGTGGGCA, the “PBM E-score of 8-mer” value was 0.0512 ± 0.038.
With ATGGTGTG the “PBM E-score of 8-mer” value was 0.383 ± 0.0049.
CCAGGTAC was tested, and the “PBM E-score of 8-mer” value was -0.105 ± 0.1.
For CGACGCAC, the “PBM E-score of 8-mer” value was -0.0252 ± 0.048.
With AACCTTGC the “PBM E-score of 8-mer” value was 0.060455 ± 2.1e-05.
With AAAACGGG the “PBM E-score of 8-mer” value was -0.146 ± 0.0023.
For ATCACGCG, the “PBM E-score of 8-mer” value was 0.334 ± 0.023.
In the case of TCCCAGCA, the “PBM E-score of 8-mer” value is reported as 0.0248 ± 0.11.
In the case of AGAGGTTC, the “PBM E-score of 8-mer” value is reported as -0.124 ± 0.022.
For CCCAGAAC, the “PBM E-score of 8-mer” value was -0.157 ± 0.065.
With ACGCGAAA the “PBM E-score of 8-mer” value was 0.133 ± 0.039.
